Data: PubChem BioAssay AID602393 (Broad Institute, 2012)
Hit rate of the full screen: of about 350,000 compounds, about 7,000 (2%) were called active. This excerpt belongs to a sample that is enriched for actives. Values without a mark were called inactive. No stated cut-off is given here; in the data, active means activation above about 40%; inconclusive means no clear call, values can overlap the other calls; inactive means below that.

Experiment: Bmi1 luciferase reporter increase in mESCs, primary screen, esBAF inhibitor project, mouse ES cells, Bmi1 luciferase knock-in, single point (AID 602393);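 further: 0% = median of the plate's neutral control wells and 100% = double that signal; a rise in the Bmi1 reporter signal indicates esBAF inhibition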
Details: 24 h, at 12.5 µM, hits give high values, 100% = twice the neutral-well signal

| SMILES | reporter increase |
| --- | --- |
| Cc1ccccc1OCC(=O)Nc1ccc2c(c1)ncn2C | 68.1% (active) |
| CCn1nccc1C(=O)Nc1ccc(S(=O)(=O)NC23CC4CC(CC(C4)C2)C3)cc1 | 14.5% |
| COc1cc(-c2nnc(NC(=O)C3=COCCO3)o2)cc(OC)c1OC | -0.666% |
| COc1cccc(C(=O)Nc2ccc3c(c2)C(=O)N(C)C[C@@H](OC)[C@@H](C)CN(C)[C@@H](C)CO3)c1 | 1.2% |
| Cc1noc(C)c1S(=O)(=O)N(C)C[C@@H]1Oc2ccc(NC(=O)Cn3cnnn3)cc2CC(=O)N([C@@H](C)CO)C[C@H]1C | -6.08% |
| Cc1cc(Cl)c2oc(C(=O)N(C)C(C)c3ccccn3)c(C)c2c1 (stereo not drawn) | 31.4% |
| CC1CCCN(CC(=O)Nc2cc(Cl)ccc2Oc2ccccc2)C1 (stereo not drawn) | 0.159% |
| O=C(COC(=O)C1CCCO1)Nc1nc(-c2ccc(F)cc2)cs1 (stereo not drawn) | 49.2% (active) |
| O=C(C[C@@H]1C[C@@H]2c3cc(NC(=O)Cc4ccncc4)ccc3O[C@@H]2[C@H](CO)O1)NCc1cccc(F)c1 | -1.25% |
| Nc1cc(N)nc(SCc2ccc(Cl)cc2)n1 | 33.3% |
| Cc1nc2ccccc2c(=O)n1NC(=O)c1ccc(Cl)c([N+](=O)[O-])c1 | 3.65% |
| CN1C(=O)c2cc(NC(=O)c3ccc(Cl)cc3)ccc2OC[C@@H]2O[C@@H](CC(=O)O)CC[C@H]21 | 5.97% |
| O=C(c1cccc(N2CCCC2=O)c1)N1CCOCC1 | -0.631% |
| O=C(c1cc(COc2ccc(F)c(F)c2)on1)N1CCOCC1 | 37.7% |
| Cc1ccccc1C(=O)NC(=S)NC1CC1 | 19.1% |
| COc1ccccc1C(=O)N1C[C@H]2[C@@H](c3ccccc31)[C@H](CO)N2C(=O)C1CC1 | -3.8% |
| CC(NC(=O)COc1cccnc1[N+](=O)[O-])c1ccc(Cl)cc1Cl (stereo not drawn) | 0.51% |
| CCc1ccc(NC(=O)Cn2ncn3c(cc4ccccc43)c2=O)cc1 | -6.55% |
| CO[C@@H]1CN(C)C(=O)c2cc(NC(=O)c3ccccc3F)ccc2OC[C@H](C)NC[C@@H]1C | -0.986% |

| SMILES | reporter increase |
| --- | --- |
| Cc1noc(C)c1S(=O)(=O)N(C)C[C@@H]1OCCCC[C@H](C)Oc2ccc(NC(=O)Nc3ccc4c(c3)OCO4)cc2C(=O)N([C@H](C)CO)C[C@H]1C | 2% |
| Cc1ccc(C(=O)NC(=S)Nc2ccc(N3CCOCC3)cc2)cc1 | 5.69% |
| COc1ccc(-c2ccc([C@@H]3[C@@H](C#N)N(C(=O)C4CCCCC4)[C@H]3CO)cc2)cc1 | 9.6% |
| CCOc1ccc(/C=C(/C#N)c2nnc(N3CCOCC3)n2-c2ccccc2)cc1OC | 2.69% |
| O=C(Cc1ccccc1)N/N=C/c1ccc(Cl)cc1Cl | 3% |
| C[C@@H]1CN([C@@H](C)CO)C(=O)c2cc(NC(=O)c3ccncc3)ccc2O[C@@H]1CN(C)S(C)(=O)=O | 0.579% |
| CO[C@H]1CN(C)C(=O)c2cc(NC(=O)c3cc(C)on3)ccc2OC[C@H](C)N(C(C)=O)C[C@H]1C | 0.72% |
| O=S(=O)(c1cccs1)N1CCc2ccccc2C1 | -5.9% |
| Oc1ccc(-c2cccc(-c3ccc(O)cc3)c2)cc1 | 57.6% (active) |
| COc1cccc(-c2cnc3c(c2)C(=O)N([C@@H](C)CO)C[C@@H](C)[C@H](CN(C)C(=O)CN(C)C)O3)c1 | 4.59% |
| CCCCc1nc2cc(C(=O)NCCc3cnn(C)c3)ccc2o1 | 31.5% |
| CC(C)c1cccc(-c2csc(C(O)c3ccccc3)n2)c1 (stereo not drawn) | 38.6% |
| O=C(C[C@H]1CC[C@H]2[C@@H](COC[C@@H](O)CN2C(=O)c2ccc3c(c2)OCO3)O1)NC1Cc2ccccc2C1 | -0.266% |
| COc1ccccc1S(=O)(=O)N1CC[C@H]2[C@@H](CO)N(C)c3ccc(C#Cc4ccccc4)cc3[C@H]21 | -3.04% |
| O=C(Nc1ccccc1)N1CCN(C2c3ccccc3-c3ccccc32)CC1 | 4.83% |
| NS(=O)(=O)c1ccc(NS(=O)(=O)/C=C/c2ccccc2)cc1 | -2.76% |
| O=C(Nc1ccccc1N1CCOCC1)c1csc2c1CCCC2 | 2.6% |
| Fc1cccc(Cc2c(-c3ccc(Cl)cc3)nc3ccc(Cl)cn23)c1 | 7.58% |
| Cn1c(SCc2nc3ccccc3s2)nnc1-c1ccc2c(c1)OCO2 | 66.4% (active) |
